Source: PubChem BioAssay (NCATS)
Records with an inconclusive call do not appear. A number with no mark means an inactive call. Calls come from the whole dose curve; as a rule, active = well fitted inhibition curve with a large enough effect; inconclusive = small, poorly fitted or top-dose-only effect; inactive = no such curve, though single readings can be large or run the other way.

Test: NS1 protein of Zika virus - qHTS assay to identify small molecule inhibitors in human HEK 293 cells (AID 1347053);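 note: plate controls were infected untreated cells for no effect and uninfected cells for full effect; nearly all actives have a fitted effect of over 55% in size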
Settings: HEK293 ZIKV MR766 infection, NS1 TR-FRET, 24 h; series mostly up to 46.1 µM; activity change, negative = inhibition: at the top concentration
Description: National Center for Advancing Translational Sciences [NCATS]
Johns Hopkins University School of Medicine
The non-structural 1 (NS1) protein of zika virus is known to associate with the viral replication complex. This cell-based TR-FRET ZIKV NS-1 assay measures the increased NS-1 protein in human HEK 293 cells after a 24-hour Zika virus infection by a TR-FRET assay readout. A decrease in the Time-resolved fluorescence energy transfer (TR-FRET) signal in this assay by small molecule treatment indicates an inhibitory effect of the small molecule on the expression of Zika virus NS1 correlating with Zika virus replication.
HEK 293 cells were cultured in EMEM (ATCC, Cat. # 30-2003) medium with 10% fetal bovine serum (GE healthcare Life Sciences, Cat. # SH30071.03), and 1% Pen/Strep (Gibco, Cat. # 15140-122). Cells were seeded in the assay plate and incubated at 37 C with 5% CO2 for 20 hours. Compounds were added to cells and incubated for one hour before addition of ZIKV MR766 strain solution to cells (MOI = 0.5). After an incubation at 37 C for 24 hours, the reagent mixture of TR-FRET ZIKV NS1 assay using two anti-ZIKV NS1 antibodies was added to assay plates. The TR-FRET signals in assay plates were measured using an Envision plate reader (PerkinElmer). Data were normalized by using the cell-containing wells without ZIKV as a negative control (0% NS-1) and wells containing ZIKV infected cells as a positive control (100% NS-1 level).

Point of comparison: `CCN(CC)CC(=O)OCC(=O)[C@@]1(O)CC[C@H]2[C@@H]3CCC4=CC(=O)CC[C@]4(C)[C@H]3[C@@H](O)C[C@@]21C`, “activity change, negative = inhibition” value -1.77%. Against it:
- CN1CCC(N(Cc2cccs2)c2ccccc2)CC1 — higher, 0.306%
- CCOC(=O)C(O)c1ccccc1 (stereo not given) — higher, 0.772%
- CC(C)C(=O)Nc1cccc(C2CN3CCSC3=N2)c1 (stereo not given) — higher, -1.57%
- O=C1NC(c2cccc([N+](=O)[O-])c2)=CCN1c1ccccc1O — lower, -12.5%
- CCCCCCCCCCCCCCCCCCN(C)C — lower, -14.8%
- Nc1c(I)cc(I)c(C(=O)N(CCC(=O)O)c2ccccc2)c1I — lower, -3.46%
- O=C(c1ccco1)N1CCNCC1 — lower, -2.12%
- NC(=O)NS(=O)(=O)c1ccc(Cl)cc1 — higher, 2.04%
- CC(=O)Nc1ccc(S(=O)(=O)Nc2cc(C)on2)cc1 — lower, -11.4%
- CO/N=C(/C(=O)N[C@@H]1C(=O)N2C(C(=O)[O-])=C(C[n+]3ccn4ncccc43)CS[C@H]12)c1nsc(N)n1 — lower, -3.49%
- Cc1ccc2c(Cl)cc(Cl)c(O)c2n1 — higher, -1.29%
- Cc1coc2ccccc2c1=O — higher, 0%
- CC(=O)c1ccc(O)c(C(N)=O)c1 — lower, -17.5%
- COc1ccc2nc(SCc3ncc(C)c(OC)c3C)[nH]c2c1 — lower, -4.78%
- COC(=O)c1ccc(NC(C)=O)cc1OC — higher, 6.59%
- CC1(C)OC(=O)Nc2ccc(Br)cc21 — higher, -1.17%
- O=C(O)/C=C(\CC(=O)O)C(=O)O — higher, -0.754%
- CN(CC1(C)CCCO1)S(=O)(=O)c1ccc(Cl)c(S(N)(=O)=O)c1 (stereo not given) — higher, 10.7%
- N=C(N)c1ccc(OCCCOc2ccc(C(=N)N)cc2)cc1 — higher, -1.4%
- Nc1ccc(C(=O)N2CC3CC(CN(Cc4ccccc4)C3)C2)cc1 — lower, -2.1%
- CN1C(CSCC(F)(F)F)Nc2cc(Cl)c(S(N)(=O)=O)cc2S1(=O)=O (stereo not given) — lower, -1.92%
- NC(=O)COCCN1CCN(C(c2ccccc2)c2ccc(Cl)cc2)CC1 (stereo not given) — lower, -13.3%
- COC(=O)C1=CO[C@@H](O)[C@@H]2C(CO)=CC[C@H]12 — higher, 62.9%
- C[N+](C)(C)CCO — lower, -13.3%
- O=C(C1CCCCC1)N1CC(=O)N2CCCc3ccccc3C2C1 (stereo not given) — higher, -1.14%
- CN(C)C(=O)CNC(=O)Cc1ccccc1 — lower, -14.7%
- O=C(O)C(=O)Nc1cccc(-c2nn[nH]n2)c1 — lower, -13%
- C[N+]1(C)CCC(OC(=O)C(O)(c2ccccc2)C2CCCC2)C1 (stereo not given) — higher, 5.34%
- N#Cc1cc(NC(=O)C(=O)O)c(Cl)c(NC(=O)C(=O)O)c1 — lower, -4.49%
- CC(=O)c1cc2ccccc2s1 — higher, 1.7%
- COc1cc2c(cc1OC)C(=O)CC2 — lower, -5.23%
- COc1cc(S(N)(=O)=O)cc(C(=O)O)c1OC — higher, 8.88%
- O=C1Cc2cc(Cl)ccc2N1 — higher, 4.33%
- C/C(=C1\CCOC(=O)S1)N(C=O)Cc1cnc(C)nc1N — higher, -0.415%
- CC1(C)S[C@@H]2[C@H](NC(=O)C(c3ccccc3)S(=O)(=O)O)C(=O)N2[C@H]1C(=O)O (stereo not given in full) — lower, -13.1%

Point of comparison: `CC(C)(C)c1ccc(O)c(O)c1`, “activity change, negative = inhibition” value 7.1% [at 92.8 µM]. Against it:
- COC(=O)c1c(Cl)c(Cl)c(C(=O)OC)c(Cl)c1Cl — lower, -0.224% [at 92.8 µM]
- O=C(Oc1ccccc1)c1cccc(C(=O)Oc2ccccc2)c1 — lower, 5.42% [at 92.8 µM]
- CCCC(=O)c1cc(O)c(O)cc1O — higher, 12.7% [at 92.8 µM]
